LYPLA1 inh = counter-screen for PME1 inhibitors: inhibitors of human LYPLA1; O75608; recombinant LYPLA1, FP-Rh probe fluorescence polarization; inhibition, % at 5.9 µM; hit rate 0.16% among 320,000;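 active means inhibition above the mean of all tested compounds plus 3 SD, set per campaign, cut at about 14% in these data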;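 further: inhibitors block serine hydrolase probe labeling of LYPLA1 so polarization falls; 0% = enzyme with DMSO and 100% = wells lacking LYPLA1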
PREPL inhibitor = human PREPL enzyme inhibition | Q4J6C6 | recombinant PREPL, fluorescence polarization activity-based probe | inhibition, % at 5.96 µM | hit rate 0.68% among 320,000 | AID 2751;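 further: 0% = enzyme with DMSO and 100% = wells lacking enzyme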
Target sequence (Q4J6C6 whole entry, looked up): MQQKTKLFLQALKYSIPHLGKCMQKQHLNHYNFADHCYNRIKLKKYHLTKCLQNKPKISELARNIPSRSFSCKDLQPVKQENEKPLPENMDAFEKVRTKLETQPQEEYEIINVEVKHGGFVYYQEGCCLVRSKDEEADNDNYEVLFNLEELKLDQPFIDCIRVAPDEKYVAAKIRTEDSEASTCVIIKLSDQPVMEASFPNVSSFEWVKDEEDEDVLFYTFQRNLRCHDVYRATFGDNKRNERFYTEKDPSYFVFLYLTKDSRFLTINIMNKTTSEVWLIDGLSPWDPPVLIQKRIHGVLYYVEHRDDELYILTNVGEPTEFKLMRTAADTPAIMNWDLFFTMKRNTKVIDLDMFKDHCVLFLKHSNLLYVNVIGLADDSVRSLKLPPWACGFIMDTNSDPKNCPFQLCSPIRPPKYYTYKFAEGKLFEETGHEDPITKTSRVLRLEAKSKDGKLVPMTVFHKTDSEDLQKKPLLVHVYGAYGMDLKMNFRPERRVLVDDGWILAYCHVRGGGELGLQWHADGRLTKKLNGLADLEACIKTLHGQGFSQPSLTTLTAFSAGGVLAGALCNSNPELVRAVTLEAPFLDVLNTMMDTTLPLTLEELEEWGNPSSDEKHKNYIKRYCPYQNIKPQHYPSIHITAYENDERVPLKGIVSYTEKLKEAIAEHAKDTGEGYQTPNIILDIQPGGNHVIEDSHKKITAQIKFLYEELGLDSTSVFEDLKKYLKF
MEX-5 binding = C. elegans MEX-5 TCR-2 RNA binding activity; activity score (negative = inhibition of binding), % at 10 µM; MEX-5/FITC-TCR2 RNA binding, fluorescence polarization; active compounds read low; hit rate 0.38% among 300,000;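 active means inhibition past about -25% in most replicates, and total fluorescence under double the plate's negative control median, limit read from the data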;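 further: 0% = DMSO and -100% = 5 µM competing unlabeled TCR2 RNA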
LYPLA2 inh = counter-screen for PME1 inhibitors: inhibitors of human LYPLA2; O95372; recombinant LYPLA2, FP-Rh probe fluorescence polarization; inhibition, % at 5.9 µM; hit rate 0.38% among 320,000; AID 2177;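 active means inhibition above the screen-wide mean plus 3 SD, limit set per campaign, cut at about 26% in these data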;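 further: 0% = LYPLA2 with DMSO and 100% = wells lacking LYPLA2 enzyme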
Fam108B inh = Fam108B inhibition, counter-screen for RBBP9 inhibitors; AID 1947; recombinant Fam108B, FP-Rh probe fluorescence polarization; hit rate 0.33% among 300,000; inhibition, % at 9.51 µM;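 active means inhibition above the screen mean inhibition plus 3 SD, computed separately per campaign, cut at about 18% in these data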;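 further: inhibitors lower polarization as less probe binds the enzyme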
PME-1 primary = PME-1 (human) inhibition; Q9Y570; recombinant PME-1, FP-Rh probe fluorescence polarization; inhibition, % at 5.9 µM; hit rate 0.53% among 320,000; AID 2130;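 active means inhibition above the campaign mean of all compounds plus 3 SD, cut at about 26% in these data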;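 further: competitive labeling of PME-1 active site by serine hydrolase directed probe; 0% = PME-1 with DMSO and 100% = wells lacking PME-1 enzyme; inhibitors block probe labeling so polarization falls and inhibition rises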
PREPL confirm = human PREPL inhibition, confirmation | recombinant PREPL, fluorescence polarization activity probe | hit rate 67% among 2,000 | inhibition, % at 5.96 µM | AID 2803 | shares compounds with PREPL inhibitor;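 further: 0% = protein with DMSO and 100% = wells lacking protein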
An asterisk follows results filed as active; u = inconclusive; x = not tested or not shown. Hits are enriched below; roughly 1.6% of the tested compounds scored in any of these assays. Unless noted, no stated cut-off is given here; in the data, active means inhibition above about 43%; inactive means the rest.

SMILES | LYPLA1 inh | PREPL inhibitor | MEX-5 binding | LYPLA2 inh | Fam108B inh | PME-1 primary | PREPL confirm
C=CCn1c(O)c(CN2CCN(Cc3ccccc3)CC2)c(C)c(C#N)c1=O | 2 | 13 | -5 | 5 | 2 | -2 | x
CN(C)c1ccc(C2C=C(c3ccc(Cl)cc3OC(F)F)Nc3ncnn32)cc1 (stereo not drawn) | -1 | 56* | 3 | 4 | 1 | 5 | 49*
Cc1ccc(C2=CC(c3ccc(N(C)C)cc3)n3nnnc3N2)cc1 (stereo not drawn) | 3 | 59* | -2 | 1 | -2 | 0 | 54*
N#CC1=C(N)C(C#N)(C#N)C(c2cccnc2)C2CC(c3ccccc3)CC=C12 (stereo not drawn) | -3 | 44* | 3 | 6 | 2 | 54* | 32
CCS(=O)(=O)N1Cc2ccccc2CC1C(=O)Nc1nc(C)cs1 (stereo not drawn) | -1 | 3 | -2 | 4 | -1 | 1 | x
CCOc1cc(CN2CCN(c3ccc(C(C)=O)cc3)CC2)ccc1OC | -1 | 12 | -3 | 1 | -1 | -7 | x
CCCCCCC1CC(CCC(=O)Nc2ccc([N+](=O)[O-])cc2)C(=O)O1 (stereo not drawn) | -1 | -12 | -1 | 14 | 2 | -1 | x
C/C(=N\NC(=O)c1cccc(N/N=C(\C)c2ccncc2)c1)c1ccncc1 | 1 | 52* | 1 | 3 | 2 | -1 | 15
COc1ccc2c(CC(=O)Nc3ccc(OC)c(S(=O)(=O)N4CCOCC4)c3)coc2c1 | -5 | 29 | 1 | 4 | 2 | -6 | x
CC(=O)Oc1cccc(NC(=O)c2ccc3c(c2)C(=O)N(CC(C)C)C3=O)c1 | 2 | -1 | -1 | 11 | 4 | 5 | x
CCN1/C(=C/c2ccc3cc(C)ccc3[n+]2CC)Sc2ccccc21 | -1 | 65* | u | -2 | -12 | -13 | 57*
CCN(CC)CCCN1C=C2C(=O)C(C)(OC(=O)CCC(=O)OC)C(=O)C(Br)=C2C=C1c1ccc(OC)cc1 (stereo not drawn) | -5 | 70* | -11 | 0 | 7 | 4 | 60*
Cc1c(C(=O)N2CCN(c3ccccc3)CC2)sc2ncnc(N3CCC(C)CC3)c12 | 1 | -101 | 2 | 10 | 1 | 9 | x
Cc1noc(C)c1S(=O)(=O)N1CCC(C(N)=O)CC1 | 0 | 1 | 4 | 1 | 3 | -6 | x
O=C(CSCc1ccc(Cl)cc1)Nc1cccc(C(=O)O)c1 | 0 | -5 | -1 | 1 | 5 | 1 | x
CN(C)c1ccc(C(CNC(=O)c2ccccc2Br)c2c[nH]c3ccccc23)cc1 (stereo not drawn) | 0 | 56* | -1 | 1 | 0 | 3 | 31
CC(C)NC(=O)c1sc(=S)n2c1[nH]c(=O)c1ccc(C(=O)NCCc3ccc(Cl)cc3)cc12 | 4 | 70* | 1 | 20 | 1 | 19 | 80*
COc1cc(C=NNc2ccc(S(=O)(=O)Nc3ccccc3C(=O)O)cc2[N+](=O)[O-])ccc1O | x | 55* | x | x | x | x | 38
COc1ccc(NCC(=O)N/N=C/C=C\c2ccccc2)cc1 | -2 | 67* | -1 | 2 | 3 | -7 | 46*
O=C(c1ccc(N2CCN(C(=O)c3ccccc3Br)CC2)cc1)c1cccc(F)c1 | -1 | 16 | 2 | 0 | -7 | 1 | x
N#CC1=C(N)C(C#N)(C#N)[C@H](c2cccnc2)[C@H]2CN(C(=O)OCc3ccccc3)CC=C12 | -3 | 27 | -1 | -2 | -1 | 25 | x
N#Cc1cccc(NC(=O)CSc2nnc(C3CC3)n2C2CC2)c1 | 3 | 76* | x | -3 | x | 1 | 2
CCCCOc1cccc(C(=O)NC(=S)Nc2ccc(Cl)c(C(=O)O)c2)c1 | 2 | -8 | -1 | 7 | 1 | -4 | x
COc1ccc(N2CCc3c(C)nc4c(OC)cc(OC)cc4c32)cc1 | 6 | 52* | 2 | 6 | -2 | 5 | 49*
C/C(=N\Nc1nc2ccccc2[nH]1)c1cc2ccccc2o1 | 3 | 76* | 5 | 2 | 14 | 15 | 72*
SMILES | LYPLA1 inh | PREPL inhibitor | MEX-5 binding | LYPLA2 inh | Fam108B inh | PME-1 primary | PREPL confirm
Cc1c(/C=N/Nc2nc3ccccc3[nH]2)c2ccccc2n1C | -4 | 45* | -1 | 4 | 8 | 6 | 36
CC(C)=C1SC(N2CCN(c3ccc(Cl)cc3)CC2)=NC1=O | 0 | 50* | -5 | -4 | 2 | 3 | 48*
c1ccc(-c2cc3c(N4CCCCC4)ncnc3s2)cc1 | 2 | 9 | 4 | -8 | -2 | -7 | x
Oc1ccc2ccccc2c1/C=N/Nc1ccccc1 | 5 | 1 | 1 | 7 | 9 | 2 | x
COc1ccc(Nc2nc(N3CCCC3)c3ccccc3n2)cc1 | 5 | 77* | 1 | 1 | -1 | -105 | 62*
COc1ccccc1-[n+]1c(C)cc(/C=C2\Sc3ccccc3N2C)cc1C | -1 | 64* | u | 5 | -3 | -3 | 71*
Cn1cnnc1SC1c2cccc3cccc(c23)C1NS(=O)(=O)c1ccc(Cl)cc1 (stereo not drawn) | -3 | -12 | 0 | 8 | 1 | 11 | x
CCN(Cc1ccccc1)C(=O)c1cc(S(=O)(=O)N2CCOCC2)ccc1N1CCCC1 | 3 | 26 | 3 | 5 | 1 | 12 | x
Cc1ccc(NC2=CC(=O)C(=O)c3ccccc32)c(C)c1 | 2 | 47* | x | 6 | x | 13 | 38
CC(=O)Nc1ccc(Nc2ccc3c4c(cc(=O)n3C)-c3ccccc3C(=O)c24)cc1 | 4 | 14 | -5 | 9 | 5 | 4 | x
Cc1c(CN(C)C)c2c(n1Cc1ccccc1)C(=O)c1ccc(Br)cc1-2 | 2 | 54* | 0 | 4 | 4 | 8 | 50*
c1ccc(-c2nc(N3CCCCCC3)c3ccccc3n2)nc1 | 0 | 68* | 31 | 3 | -6 | -1 | 65*
CN(C)c1ccc(/C=C/C(=O)c2ccc3c(c2)OCO3)cc1 | -5 | 52* | x | -5 | x | -12 | 27
CCCCC1=CC2=C(c3ccco3)C(=O)C(C)(OC(=O)c3ccc(OC)cc3)C(=O)C2=CN1CC1CC1 (stereo not drawn) | 0 | 11 | -7 | 0 | 3 | 3 | x
Oc1c(CN2CCCCC2)cc(COCc2ccccc2)c2cccnc12 | -5 | 56* | 2 | -4 | -2 | -4 | 84*
Nc1cc(F)ccc1N1CCCCCC1 | -1 | 43* | -3 | 0 | 1 | -1 | 26
COc1ccc(NC(=O)N(C)C[C@H]2Oc3ccc(NS(=O)(=O)c4ccc(OC)cc4)cc3C(=O)N([C@H](C)CO)C[C@@H]2C)cc1 | x | 2 | x | x | x | x | x
Cc1c(C(=O)N(Cc2ccc(F)cc2)C2CCS(=O)(=O)C2)oc2ccccc12 (stereo not drawn) | 1 | 8 | 1 | 5 | 0 | 2 | x
COc1ccccc1NC(=O)Nc1nc(CC(=O)N2CCN(c3ccccc3F)CC2)cs1 | -8 | 25 | 2 | -11 | -3 | 0 | x

Assay outcomes deposited in PubChem BioAssay by several laboratories.
